# RecA intein inh: blocks M. tuberculosis RecA intein splicing; P9WHJ3; cell-free RecA intein splicing, fluorescence; inhibition, % (concentration not given with the values); actives 0.75% (n = 290,000); AID 2221; in the data active means inhibition above about 30%;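 further: 0% = vehicle wells and 100% = reference inhibitor control wells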
# Mtb hypoxia inh: reduces hypoxia-regulated biosensor signal in M. tuberculosis | actives 0.1% (n = 300,000) | fluorescence inhibition, % (no concentration beside the values) | M. tuberculosis hypoxia-regulated fluorescent reporter, fluorescence; in the data active means fluorescence inhibition mostly above about 23%, no sharp cut-off; inactive means mostly below about 17%
# CCHFV vOTU inh: blocks the CCHF virus ovarian tumor domain protease. CCHFV vOTU protease, Pep-AMC fluorescence. inhibition, % at 11.5 µM. actives 0.55% (n = 370,000); in the data active means inhibition above about 30%; further: 0% = vehicle wells with enzyme and 100% = no enzyme wells
# Mtb betalactam: beta-lactam sensitization of Mtb H37Rv | M. tuberculosis H37Rv growth with meropenem, percent inhibition | actives 0.27% (n = 330,000) | inhibition, % at 25 µM;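 further: growth measured after seven days incubation then overnight dye step; 0% = bacteria only wells and 100% = bacteria with antibiotic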
# PfHsp40 rescue: rescue of PfHsp40-mediated yeast toxicity; actives 0.68% (n = 340,000); S. cerevisiae expressing PfHsp40, growth rescue, ATP luminescence; growth rescue, % at 12.5 µM; in the data active means growth rescue above about 28%, passing the limit was not always enough;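 further: yeast W303a lacking pdr1 and pdr3 grown in galactose medium; growth measured after three days at 30 °C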
# GFP chromo cs: counter-screen GFP chromophore formation inhibition; shares compounds with RecA intein inh; cell-free GFP chromophore formation, fluorescence; EC50, µM; actives 83% (n = 2,100); AID 434968
# * hit, by the source's call; ? = inconclusive; nt = not tested or not shown. Compounds with a hit are over-represented: about 1.7% of the library has one in this group of screens. Unless noted, how the calls were made is not given here.
SMILES,RecA intein inh,Mtb hypoxia inh,CCHFV vOTU inh,Mtb betalactam,PfHsp40 rescue,GFP chromo cs
O=C(NN=Cc1ccc(OC(F)F)cc1)C1=COCCO1,nt,-12,nt,nt,nt,nt
COc1cc(C(C)=NNC(=O)Cc2c(C)[nH][nH]c2=O)ccc1O,nt,2,nt,nt,nt,nt
CC(C)c1ccc(O)c(NC(=O)c2cccnc2)c1,-1,-2,-5,-4,1,nt
CC(=O)n1cc(N(C(=O)CCl)c2ccc([N+](=O)[O-])cc2)c2ccccc21,90*,11,2,99,4,2.3*
CCc1ccc([C@@H]2C[C@H]3[C@@H](CN2S(=O)(=O)c2ccc(C)cc2)C(=O)C[C@@H](c2ccccc2)N3S(=O)(=O)c2ccc(C)cc2)cc1,nt,nt,5,nt,nt,nt
Cc1ccc(NP(=O)(c2ccc(N(C)C)cc2NC(=O)c2cccs2)N2CCOCC2)cc1 (stereo unspecified),2,-1,10,-1,-1,nt
Cc1ccc(C)c(N2C(=O)CSC2=NNC(=O)c2ccccc2Cl)c1,nt,8,nt,nt,nt,nt
Cn1c(=O)c([N+](=O)[O-])c(-n2cnc3ccccc32)c2ccccc21,63*,2,-4,-10,-1,22*
Cc1cccc(Nc2nc(NCc3ccco3)c3ccccc3n2)c1,33*,-22,14,100,-1,15*
Cc1ccc(S(=O)(=O)Cc2cc(F)c([N+](=O)[O-])cc2[N+](=O)[O-])cc1,35*,nt,nt,100,-1,23*
CCN(CC)CCN1C(=O)c2cccc3cc(N)cc(c23)C1=O,46*,2,23,1,0,0.42*
O=C1C(Cl)=C(N2CCOCC2)C(=O)N1c1cccc(Cl)c1,84*,0,0,98,1,2.8*
O=C1/C(=C/c2ccc(F)cc2)SC(=S)N1CC(=O)N1CCCCC1c1cccnc1 (stereo unspecified),38*,16,19,74,3,>38
O=C(CSc1nnc(-c2ccccc2O)o1)Oc1ccc(Br)cc1,3,4,-10,-2,-1,nt
CCC(C)C1COCCS(=O)(=O)N1Cc1ccccc1F (stereo unspecified),nt,-1,nt,nt,nt,nt
CC(=O)C1=C(c2ccc(Br)cc2)C(=O)c2ccccc2C1=O,58*,3,23,98,?,3.1*
CCN1CC2C3C(=O)N(C)C(=O)C3[C@](C)(C1=O)N2C(=O)c1ccc(C(C)(C)C)cc1 (stereo partly specified),nt,18,nt,nt,nt,nt
C/C(CC(=O)Nc1ccc(F)cc1F)=N\NC(=O)C(=O)N1CCCCC1,78*,nt,nt,-4,nt,11*
CCOC(=O)Cc1[nH]nc2c1C(c1cc(OC)ccc1OC)C(C#N)=C(N)O2 (stereo unspecified),63*,1,1,0,-2,4.6*
CCc1ccc(Nc2n[n+](-c3ccccc3)c(-c3c(Cl)cccc3Cl)s2)cc1,49*,nt,0,100,-1,16*
CCN(CC)CCOc1ccc(/C(=C(\Cl)c2ccccc2)c2ccccc2)cc1,36*,nt,10,99,-1,18*
COc1ccc(C#Cc2ccc3c(c2)O[C@H](CN(C)S(=O)(=O)c2ccccc2F)[C@H](C)CN([C@H](C)CO)S3(=O)=O)cc1,nt,nt,1,nt,nt,nt
O=C(CCN1C(=O)/C(=C/c2cccs2)SC1=S)Nc1cccc(O)c1,36*,3,3,4,0,>38
O=C1/C(=C/Nc2ccc3c(c2)OCO3)CCc2ccccc21,49*,7,14,91,0,3.2*
COc1ccccc1C(NC(C)=O)c1c(O)ccc2ccc(O)cc12 (stereo unspecified),79*,10,-4,31,0,5.1*
SMILES,RecA intein inh,Mtb hypoxia inh,CCHFV vOTU inh,Mtb betalactam,PfHsp40 rescue,GFP chromo cs
O=c1[nH]c(/C=C/c2cccnc2)c([N+](=O)[O-])c(=O)[nH]1,41*,4,2,1,1,>38
Cc1ccc(Sc2ncccc2[N+](=O)[O-])cc1,-12,9,0,4,1,nt
COc1cccc(N(C(=O)CCl)C(C(=O)NCCc2ccccc2)c2cccs2)c1 (stereo unspecified),73*,11,-12,65,0,3.3*
CN(C)c1ccc(C=Nn2c(-c3ccccc3Br)n[nH]c2=S)cc1,nt,12,nt,nt,nt,nt
CCOc1ccc(/C(O)=C2\C(=O)C(=O)N(CCN(C)C)C2c2cc(OC)ccc2OC)cc1Cl (stereo unspecified),nt,2,5,nt,0,nt
CCCc1c(C(=O)NNc2cccc(Cl)c2)cnn1-c1ccccc1,32*,9,1,93,-1,>38
CC(NC(=O)Cn1ncc(Cl)c(Cl)c1=O)C12CC3CC(CC(C3)C1)C2 (stereo unspecified),49*,8,nt,-10,0,?
COC(=O)c1ccc(C(NC(=O)OCc2ccccc2)C(F)=CC(C)C(=O)NCc2ccc(OC)c(OC)c2)cc1 (stereo unspecified),nt,19,nt,nt,nt,nt

# From PubChem BioAssay
